Experimental data published in the supplement of paper PMC10849652.
The full data set covers some 8,800 targets. This sample favours those with a hit. About 0.5% of all pairs of compound and target were hits.

Legend:
Assay in all cases: log2 fold change, soluble protein after heating vs DMSO (PISA); higher = thermal stabilisation; K562 lysate, 10 uM; active = over 0.2 and 3.5 SD of the protein, either way, in both replicates (recomputed)
ibrutinib = compound: C=CC(=O)N1CCC[C@@H](n2nc(-c3ccc(Oc4ccccc4)cc3)c3c(N)ncnc32)C1 [ibrutinib]
In short: (§1)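 The values are log-two fold changes in thermal stability compared with solvent controls and come from duplicates. They were obtained by TMTpro 16plex LC-MS/MS, with channel sums equalised, on the supernatant after 21,000xg for 90 min. That supernatant came from crude K562 extract at 1 mg/mL protein treated with 10 μM compound for 30 min, heated for 3 min across 48°C-58°C, pooled and brought to 0.5% NP-40 at 4°C.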

[1] = compound: CC(=O)c1cnc2ccc(-c3cc(Cl)c(O)c(Cl)c3)nc2c1N[C@H]1CC[C@H](CN(C)C)CC1
In short: as §1

ralimetinib = compound: CC(C)(C)Cn1c(N)nc2ccc(-c3[nH]c(C(C)(C)C)nc3-c3ccc(F)cc3)nc21 [ralimetinib]
In short: as §1

[2] = compound: CC(C)(O)CC(=O)NCCn1ccc2ncnc(Nc3ccc(Oc4cccc(C(F)(F)F)c4)c(Cl)c3)c21
In short: as §1

[3] = compound: CC(C)C1=C2N=C(C=C(N2N=C1)NCC3=CC=CC=C3)NCCCCCCN
In short: as §1

[4] = compound: CC1=C(C(CC(=O)N1)C2=CC=C(C=C2)C(F)(F)F)C(=O)NC3=C(C=C4C(=C3)C=NN4)F
In short: as §1

[5] = compound: CC1=C(C2=C(C=C1)C(=O)C3=CC=CC=C3N2CCCN)C
In short: as §1

[6] = compound: CC1=C(C=C(C=C1)NC(=O)C2=CC(=CC=C2)C(C)(C)C#N)NC3=CC4=C(C=C3)N=CN(C4=O)C
In short: as §1

[7] = compound: CC1=C(C=C(C=C1)NC(=O)C2=CC(=CC=C2)N(C)C)NC(=O)C3=CC=C(C=C3)O
In short: as §1

[8] = compound: CC1=CC=C(C=C1)SC2=C3C=C(SC3=CN=C2)C(=O)N
In short: as §1

Measured: log2 fold change

MINDY1 isoform 3 (UniProt Q8N5J2)
Sequence of UniProt Q8N5J2 (Q8N5J2 whole entry, looked up): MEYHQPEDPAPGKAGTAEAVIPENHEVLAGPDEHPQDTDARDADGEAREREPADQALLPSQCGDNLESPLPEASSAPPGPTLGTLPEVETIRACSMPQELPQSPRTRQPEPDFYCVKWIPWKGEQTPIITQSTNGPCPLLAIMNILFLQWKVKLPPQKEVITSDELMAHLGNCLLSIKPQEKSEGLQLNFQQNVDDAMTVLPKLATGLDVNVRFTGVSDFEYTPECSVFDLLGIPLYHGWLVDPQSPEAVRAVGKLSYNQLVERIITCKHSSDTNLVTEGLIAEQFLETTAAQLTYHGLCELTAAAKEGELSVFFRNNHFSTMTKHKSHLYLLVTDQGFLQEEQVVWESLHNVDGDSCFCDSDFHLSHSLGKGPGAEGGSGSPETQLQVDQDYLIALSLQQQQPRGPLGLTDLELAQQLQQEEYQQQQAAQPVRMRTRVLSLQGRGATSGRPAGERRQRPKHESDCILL
inactive: ibrutinib 0.199 | [1] 0 | ralimetinib 0.001 | [2] -0.121 | [3] -0.022 | [4] -0.179 | [5] -0.161 | [6] -0.034 | [7] 0.015 | [8] 0.065

MED17 (UniProt Q9NVC6)
Sequence of UniProt Q9NVC6 (Q9NVC6 whole entry, looked up): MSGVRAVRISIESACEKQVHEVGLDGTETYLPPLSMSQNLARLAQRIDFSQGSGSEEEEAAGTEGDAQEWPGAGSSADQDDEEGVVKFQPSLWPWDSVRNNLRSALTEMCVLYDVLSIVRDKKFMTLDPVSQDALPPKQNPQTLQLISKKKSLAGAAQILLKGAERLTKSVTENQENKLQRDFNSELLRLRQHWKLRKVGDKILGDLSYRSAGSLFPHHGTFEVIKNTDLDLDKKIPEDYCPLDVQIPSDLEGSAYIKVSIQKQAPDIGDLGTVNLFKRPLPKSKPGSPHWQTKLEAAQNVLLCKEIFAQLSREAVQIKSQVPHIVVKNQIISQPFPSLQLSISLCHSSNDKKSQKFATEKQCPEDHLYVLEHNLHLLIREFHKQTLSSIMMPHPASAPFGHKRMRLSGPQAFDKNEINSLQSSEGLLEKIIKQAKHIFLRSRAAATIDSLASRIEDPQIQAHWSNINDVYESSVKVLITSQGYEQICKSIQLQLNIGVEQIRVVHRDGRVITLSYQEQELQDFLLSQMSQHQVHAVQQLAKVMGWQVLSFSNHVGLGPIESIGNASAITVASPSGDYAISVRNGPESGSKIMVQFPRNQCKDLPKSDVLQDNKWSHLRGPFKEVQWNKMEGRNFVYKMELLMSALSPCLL
inactive: ibrutinib 0.018 | [1] 0.003 | ralimetinib 0 | [2] -0.003 | [3] -0.017 | [4] 0.04 | [5] 0.019 | [6] 0 | [7] 0.021 | [8] 0.001

KIF2A isoform 4 (UniProt O00139)
inactive: ibrutinib 0.031 | [1] 0 | ralimetinib 0.017 | [2] 0.009 | [3] 0.002 | [4] -0.01 | [5] -0.002 | [6] -0.02 | [7] 0.032 | [8] 0.018

MECR (UniProt Q9BV79)
Sequence of UniProt Q9BV79 (Q9BV79 whole entry, looked up): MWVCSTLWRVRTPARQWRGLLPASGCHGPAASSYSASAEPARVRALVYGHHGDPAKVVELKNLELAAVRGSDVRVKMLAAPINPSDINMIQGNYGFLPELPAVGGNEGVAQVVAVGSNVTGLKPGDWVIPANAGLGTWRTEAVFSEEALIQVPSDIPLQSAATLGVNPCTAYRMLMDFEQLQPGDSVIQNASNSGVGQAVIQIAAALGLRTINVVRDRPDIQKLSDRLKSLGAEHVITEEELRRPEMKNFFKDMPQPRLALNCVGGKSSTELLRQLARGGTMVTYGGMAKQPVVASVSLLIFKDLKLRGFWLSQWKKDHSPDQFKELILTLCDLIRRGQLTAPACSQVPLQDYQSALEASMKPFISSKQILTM
inactive: ibrutinib 0.025 | [1] -0.029 | ralimetinib -0.006 | [2] -0.049 | [3] 0.008 | [4] 0.008 | [5] 0.058 | [6] -0.006 | [7] 0.006 | [8] 0.011

MGAT5 (UniProt Q09328)
Sequence of UniProt Q09328 (Q09328 whole entry, looked up): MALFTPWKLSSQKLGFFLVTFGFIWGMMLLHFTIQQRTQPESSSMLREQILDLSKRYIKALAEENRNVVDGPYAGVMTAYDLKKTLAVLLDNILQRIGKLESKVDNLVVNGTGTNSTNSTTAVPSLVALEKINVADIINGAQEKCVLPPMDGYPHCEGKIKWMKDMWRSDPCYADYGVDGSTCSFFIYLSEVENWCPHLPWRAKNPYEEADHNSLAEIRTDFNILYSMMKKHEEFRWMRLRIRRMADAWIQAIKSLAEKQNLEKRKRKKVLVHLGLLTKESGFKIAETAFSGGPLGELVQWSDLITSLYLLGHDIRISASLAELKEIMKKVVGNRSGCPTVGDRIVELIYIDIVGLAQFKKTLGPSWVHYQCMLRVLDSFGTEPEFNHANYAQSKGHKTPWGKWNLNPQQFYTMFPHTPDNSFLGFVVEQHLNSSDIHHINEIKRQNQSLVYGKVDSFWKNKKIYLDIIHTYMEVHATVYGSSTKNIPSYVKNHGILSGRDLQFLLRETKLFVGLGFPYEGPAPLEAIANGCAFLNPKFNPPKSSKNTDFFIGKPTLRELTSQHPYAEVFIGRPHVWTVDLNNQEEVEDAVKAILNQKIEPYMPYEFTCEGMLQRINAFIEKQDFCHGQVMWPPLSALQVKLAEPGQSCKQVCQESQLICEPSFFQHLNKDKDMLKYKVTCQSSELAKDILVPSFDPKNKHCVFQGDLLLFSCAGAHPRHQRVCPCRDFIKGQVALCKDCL
inactive: ibrutinib 0.038 | [1] 0.014 | ralimetinib 0.001 | [2] 0.039 | [3] -0.045 | [4] -0.084 | [5] 0.005 | [6] -0.002 | [7] -0.004 | [8] 0.014

MAP4K2 (UniProt Q12851)
inactive: ibrutinib -0.036 | [1] 0.337 | ralimetinib -0.029 | [2] 0.108 | [3] 0.04 | [5] -0.144 | [6] 0.058 | [7] 0.209 | [8] -0.207

KIF18B (UniProt Q86Y91)
inactive: [1] -0.157 | [5] -0.022 | [6] 0 | [8] -0.121

KRI1 (UniProt Q8N9T8)
inactive: ibrutinib -0.023 | ralimetinib 0.047 | [2] -0.018 | [3] 0.043 | [4] 0.074 | [5] -0.069 | [6] 0.02 | [7] 0.046

LY6E (UniProt Q16553)
Sequence of UniProt Q16553 (Q16553 whole entry, looked up): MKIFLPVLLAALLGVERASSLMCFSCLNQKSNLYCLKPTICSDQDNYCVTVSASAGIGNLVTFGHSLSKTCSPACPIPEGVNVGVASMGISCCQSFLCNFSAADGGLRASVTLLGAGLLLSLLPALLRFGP
inactive: ibrutinib -0.032 | [1] 0.028 | [4] -0.027 | [8] -0.042

MAPK12 (UniProt P53778)
inactive: ibrutinib 0.049 | ralimetinib -0.001 | [2] -0.029 | [3] -0.027 | [4] 0.074 | [5] 0.08 | [6] 0.002 | [7] -0.012

LYN isoform 2 (UniProt P07948)
inactive: ralimetinib -0.104 | [2] 0.106 | [3] -0.061 | [4] -0.432 | [5] -0.226 | [6] 0.333 | [7] -0.008

MBTPS1 (UniProt Q14703)
Sequence of UniProt Q14703 (Q14703 whole entry, looked up): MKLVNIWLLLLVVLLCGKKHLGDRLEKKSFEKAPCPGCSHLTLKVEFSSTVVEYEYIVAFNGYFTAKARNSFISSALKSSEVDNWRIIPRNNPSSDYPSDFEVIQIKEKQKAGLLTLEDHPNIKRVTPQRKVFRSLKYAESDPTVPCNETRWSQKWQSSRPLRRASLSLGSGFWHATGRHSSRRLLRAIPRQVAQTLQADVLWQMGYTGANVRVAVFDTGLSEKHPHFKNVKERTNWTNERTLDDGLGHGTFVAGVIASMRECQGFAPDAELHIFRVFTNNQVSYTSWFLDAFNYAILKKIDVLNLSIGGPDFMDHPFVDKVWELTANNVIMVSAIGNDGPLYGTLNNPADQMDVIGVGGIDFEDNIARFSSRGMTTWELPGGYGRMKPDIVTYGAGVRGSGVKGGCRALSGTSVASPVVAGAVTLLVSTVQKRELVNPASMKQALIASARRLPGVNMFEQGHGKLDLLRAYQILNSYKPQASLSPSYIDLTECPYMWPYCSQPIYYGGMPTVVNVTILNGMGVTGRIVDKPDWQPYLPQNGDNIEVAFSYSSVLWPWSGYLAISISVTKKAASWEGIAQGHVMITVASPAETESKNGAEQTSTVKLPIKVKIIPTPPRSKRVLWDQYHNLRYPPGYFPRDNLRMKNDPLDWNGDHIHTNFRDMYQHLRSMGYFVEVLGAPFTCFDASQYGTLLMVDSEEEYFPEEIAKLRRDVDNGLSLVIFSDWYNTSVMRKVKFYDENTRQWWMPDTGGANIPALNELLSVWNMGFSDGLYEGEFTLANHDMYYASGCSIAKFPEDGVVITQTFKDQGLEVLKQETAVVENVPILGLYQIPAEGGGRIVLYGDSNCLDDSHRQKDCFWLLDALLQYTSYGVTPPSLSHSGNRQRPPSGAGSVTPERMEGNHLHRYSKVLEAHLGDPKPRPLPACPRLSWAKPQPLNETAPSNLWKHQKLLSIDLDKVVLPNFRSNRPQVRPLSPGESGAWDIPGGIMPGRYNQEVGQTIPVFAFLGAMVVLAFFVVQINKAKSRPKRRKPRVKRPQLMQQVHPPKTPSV
inactive: ibrutinib -0.243 | ralimetinib 0.056 | [2] -0.045 | [3] -0.029 | [5] -0.041 | [6] 0.008 | [7] 0.048

KIFC3 isoform 6 (UniProt Q9BVG8)
Sequence of UniProt Q9BVG8 (Q9BVG8 whole entry, looked up): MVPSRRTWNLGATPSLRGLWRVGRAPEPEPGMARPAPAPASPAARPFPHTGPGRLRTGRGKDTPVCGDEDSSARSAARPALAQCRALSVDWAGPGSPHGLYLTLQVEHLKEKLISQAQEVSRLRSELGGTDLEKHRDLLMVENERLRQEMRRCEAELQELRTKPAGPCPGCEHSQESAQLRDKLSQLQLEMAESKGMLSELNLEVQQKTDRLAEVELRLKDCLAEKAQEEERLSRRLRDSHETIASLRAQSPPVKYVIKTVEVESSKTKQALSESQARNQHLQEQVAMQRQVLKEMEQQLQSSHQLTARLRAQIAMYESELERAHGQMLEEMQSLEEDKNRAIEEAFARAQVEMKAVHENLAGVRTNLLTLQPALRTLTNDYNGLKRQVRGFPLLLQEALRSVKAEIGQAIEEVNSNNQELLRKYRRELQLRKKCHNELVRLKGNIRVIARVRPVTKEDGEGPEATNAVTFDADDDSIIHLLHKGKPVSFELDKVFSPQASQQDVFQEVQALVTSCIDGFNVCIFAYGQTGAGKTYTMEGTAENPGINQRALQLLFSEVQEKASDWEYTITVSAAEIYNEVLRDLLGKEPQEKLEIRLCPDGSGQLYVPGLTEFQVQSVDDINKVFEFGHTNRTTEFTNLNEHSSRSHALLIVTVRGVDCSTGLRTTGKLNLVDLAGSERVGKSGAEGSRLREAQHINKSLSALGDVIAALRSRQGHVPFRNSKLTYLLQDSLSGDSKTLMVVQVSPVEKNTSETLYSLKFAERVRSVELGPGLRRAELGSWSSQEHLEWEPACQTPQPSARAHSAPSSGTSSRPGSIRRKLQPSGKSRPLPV
inactive: ibrutinib 0 | [3] 0.097 | [5] -0.231 | [6] 0.193

LRRC9 (UniProt Q6ZRR7)
inactive: [6] 0.042

MPP5 (UniProt Q8N3R9)
inactive: ibrutinib 0 | ralimetinib 0.019 | [2] -0.063 | [3] -0.079 | [4] -0.082 | [5] -0.067 | [6] 0.017 | [7] 0.014

MAP3K6 (UniProt O95382)
inactive: [4] -0.12

MPDZ (UniProt O75970)
inactive: [1] 0.264 | ralimetinib 0.024 | [2] -0.157 | [3] -0.015 | [4] -0.173 | [5] 0.062 | [6] 0.057 | [7] 0.076 | [8] -0.029

MAPKAP1 (UniProt Q9BPZ7)
inactive: ralimetinib -0.019 | [2] 0 | [3] -0.031 | [4] -0.103 | [5] 0.061 | [6] 0.007 | [7] -0.034

KMT2B (UniProt Q9UMN6)
inactive: [3] 0.53 | [5] -0.135 | [6] -0.072

MOCS3 (UniProt O95396)
Sequence of UniProt O95396 (O95396 whole entry, looked up): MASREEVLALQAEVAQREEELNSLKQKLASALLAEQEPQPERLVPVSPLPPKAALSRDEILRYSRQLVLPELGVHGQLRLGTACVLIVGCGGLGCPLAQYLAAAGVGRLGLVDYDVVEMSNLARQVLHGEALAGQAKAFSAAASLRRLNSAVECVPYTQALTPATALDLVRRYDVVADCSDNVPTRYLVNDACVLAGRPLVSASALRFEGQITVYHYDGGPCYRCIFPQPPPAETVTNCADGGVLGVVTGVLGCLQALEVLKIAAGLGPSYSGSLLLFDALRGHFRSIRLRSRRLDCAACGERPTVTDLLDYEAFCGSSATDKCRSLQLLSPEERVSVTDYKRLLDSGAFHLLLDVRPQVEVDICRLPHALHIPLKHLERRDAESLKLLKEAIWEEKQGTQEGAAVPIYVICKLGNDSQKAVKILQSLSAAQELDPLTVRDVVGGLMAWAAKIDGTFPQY
inactive: ibrutinib 0.045 | ralimetinib -0.016 | [2] -0.014 | [3] -0.018 | [4] 0.056 | [5] -0.04 | [6] 0.079 | [7] 0.001

MEGF8 (UniProt Q7Z7M0)
inactive: ibrutinib 0 | ralimetinib -0.019 | [2] -0.124 | [3] -0.057 | [5] 0.091 | [6] 0.079 | [7] 0.154
